Rows were chosen to be rich in hits. Some 1.3% of all compounds tested hit in one or more screens of this group.
SRC2 inh = inhibits human steroid receptor coactivator 2; Q15596; HEK293 GAL4-SRC2 luciferase reporter, luminescence; inhibition, % at 9 µM; 370,000 tested, 0.17% active;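 active = inhibition above the mean inhibition of all tested compounds plus 3 SD, set per campaign, cut at about 52% in these data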;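 also: 0% = DMSO treated cells and 100% = cells given Gossypol at 36 µM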
SRC3 inh = human NCOA3 inhibition; inhibition, % at 3.6 µM; AID 588352; HEK293 GAL4-SRC3 luciferase reporter, luminescence; Q9Y6Q9; 360,000 tested, 0.17% active;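 active = inhibition above a per-campaign cutoff, the mean of all compounds plus 3 SD, cut at about 60% in these data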;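 also: 0% = DMSO-treated cells and 100% = gossypol-treated cells at 36 µM; higher means less SRC3-driven luciferase light from the GAL4 reporter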
Target sequence (Q9Y6Q9 whole entry, looked up, the tested form may be a part): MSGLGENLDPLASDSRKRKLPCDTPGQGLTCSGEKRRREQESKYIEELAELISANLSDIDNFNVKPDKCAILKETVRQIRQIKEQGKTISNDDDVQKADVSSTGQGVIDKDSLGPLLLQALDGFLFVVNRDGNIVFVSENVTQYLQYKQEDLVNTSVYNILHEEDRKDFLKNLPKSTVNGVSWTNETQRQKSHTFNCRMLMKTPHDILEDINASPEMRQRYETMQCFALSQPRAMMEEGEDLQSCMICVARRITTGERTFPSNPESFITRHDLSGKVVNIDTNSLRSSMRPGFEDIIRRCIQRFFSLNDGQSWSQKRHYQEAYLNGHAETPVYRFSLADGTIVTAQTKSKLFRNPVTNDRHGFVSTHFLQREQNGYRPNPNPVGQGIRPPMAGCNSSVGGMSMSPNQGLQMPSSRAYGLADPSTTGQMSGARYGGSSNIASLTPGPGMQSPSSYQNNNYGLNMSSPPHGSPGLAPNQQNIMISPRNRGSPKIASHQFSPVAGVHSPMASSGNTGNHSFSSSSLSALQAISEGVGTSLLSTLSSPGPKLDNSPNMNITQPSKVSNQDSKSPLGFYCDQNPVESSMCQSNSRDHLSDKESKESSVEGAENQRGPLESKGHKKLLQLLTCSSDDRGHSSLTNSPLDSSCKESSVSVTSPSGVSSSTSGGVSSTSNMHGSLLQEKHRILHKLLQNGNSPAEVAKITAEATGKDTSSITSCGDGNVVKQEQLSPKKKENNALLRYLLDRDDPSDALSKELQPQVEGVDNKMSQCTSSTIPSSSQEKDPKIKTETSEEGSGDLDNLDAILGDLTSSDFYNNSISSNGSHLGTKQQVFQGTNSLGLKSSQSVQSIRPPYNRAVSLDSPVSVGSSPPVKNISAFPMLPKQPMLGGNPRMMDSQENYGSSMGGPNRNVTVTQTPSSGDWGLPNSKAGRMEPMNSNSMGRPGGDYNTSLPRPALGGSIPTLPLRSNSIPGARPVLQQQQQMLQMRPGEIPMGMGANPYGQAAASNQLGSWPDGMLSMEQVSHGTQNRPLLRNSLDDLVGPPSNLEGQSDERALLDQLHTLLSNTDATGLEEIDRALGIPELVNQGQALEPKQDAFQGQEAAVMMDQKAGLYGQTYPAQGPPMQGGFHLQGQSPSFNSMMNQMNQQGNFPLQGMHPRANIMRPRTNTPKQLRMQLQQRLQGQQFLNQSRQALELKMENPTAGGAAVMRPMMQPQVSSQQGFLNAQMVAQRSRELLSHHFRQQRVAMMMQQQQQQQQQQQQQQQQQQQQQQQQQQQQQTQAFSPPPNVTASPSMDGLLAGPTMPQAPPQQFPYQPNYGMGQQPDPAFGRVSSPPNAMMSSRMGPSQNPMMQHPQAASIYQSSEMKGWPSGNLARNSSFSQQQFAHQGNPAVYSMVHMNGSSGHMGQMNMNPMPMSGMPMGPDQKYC
NR5A2 inv ag = inverse agonists of human LRH-1 (NR5A2); 360,000 tested, 0.13% active; HEK293T StAR-luciferase reporter, LRH-1 transfected, 24 h; O00482; inhibition, % at 3.6 µM;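 active = inhibition above the mean inhibition of all tested compounds plus 3 SD, cut at about 73% in these data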;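 also: 0% = DMSO wells and 100% = reporter-only cells lacking LRH-1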
SRC1 inh = inhibitors of human steroid receptor coactivator 1 (SRC1). inhibition, % at 3.6 µM. HEK293 GAL4-SRC1 luciferase reporter, luminescence. AID 588354. Q15788. 360,000 tested, 0.12% active;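 active = inhibition above the campaign mean plus 3 SD, with each screening campaign given its own cutoff, cut at about 60% in these data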;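 also: 0% = DMSO treated cells and 100% = gossypol at 36 µM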
COUP-TFII inh = blocks human COUP-TFII nuclear receptor. inhibition, % at 8.6 µM. 370,000 tested, 0.7% active. P24468. AID 686940. HEK293T NGFI-A luciferase reporter, luminescence;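 active = inhibition above a per-plate cutoff, mean inhibition of test wells between control levels plus 3 SD, cut at about 38% in these data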;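 also: cells cotransfected with COUP-TFII expression vector driving the NGFI-A reporter; 0% = median of COUP-TF2 test wells and 100% = reporter-only cells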
Gli-Sufu antag = Gli-Sufu pathway antagonism. Sufu-KO-LIGHT fibroblasts, Gli luciferase reporter luminescence. inhibition, % at 5 µM. 340,000 tested, 0.74% active. AID 588413;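 active = inhibition above about 55%, limit read from the data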;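 also: 0% = DMSO-treated cells and 100% = wells with medium but no cells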
VP16 Luc counter = counter-screen for COUP-TFII antagonists: inhibitors of VP16 | HEK293 Gal4-VP16 luciferase reporter, luminescence | shares compounds with COUP-TFII inh | AID 687007 | inhibition, % at 8.5 µM | 2,500 tested, 25% active; in the data active = inhibition above about 13%
NR2F2 inh conf = COUP-TFII (NR2F2) inhibition, confirmation assay; 2,500 tested, 45% active; AID 687008; HEK293 NGFI-A luciferase reporter, luminescence; shares compounds with COUP-TFII inh; inhibition, % at 8.5 µM;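 active = mean inhibition over three repeats above a set limit taken from the earlier primary screen, cut at about 38% in these data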;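 also: 100% = cells given the luciferase reporter alone without the COUP-TF2 vector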
An asterisk follows results filed as active.

Results for Cc1nn(C2CCS(=O)(=O)C2)c(Cl)c1/C=C/C(=O)OCC(=O)c1c[nH]c2ccccc12 (stereo not drawn) ?
SRC2 inh: 4; SRC3 inh: 15; NR5A2 inv ag: 24; SRC1 inh: -2; COUP-TFII inh: 23; Gli-Sufu antag: -1

How did Cc1onc(-c2ccccc2)c1C(=O)NCC1CCN(C(=O)C(=O)c2cccs2)CC1 do in these assays?
SRC2 inh: 17; COUP-TFII inh: 7

What do the screens show for `CC(C)[C@H](NS(=O)(=O)c1ccc(F)cc1F)C(=O)N1CCC[C@H]1C(=O)NCc1ccccc1`?
SRC2 inh: 6; COUP-TFII inh: 8

Results for COc1ccc(NC(=O)OC[C@@H]2CSCCS(=O)(=O)N2)cc1 ?
SRC2 inh: 24; COUP-TFII inh: -25

Results for COc1ccc(Nc2ccnc3ccccc23)cc1 ?
SRC2 inh: 41; SRC3 inh: 37; NR5A2 inv ag: 0; SRC1 inh: 37; COUP-TFII inh: 40*; Gli-Sufu antag: -6; VP16 Luc counter: -10; NR2F2 inh conf: 13

What do the screens show for `O=C(Nc1sc2c(c1C(=O)O)CCCC2)c1ccc(F)cc1`?
SRC2 inh: -58; SRC3 inh: 44; NR5A2 inv ag: 30; SRC1 inh: 0; COUP-TFII inh: 0; Gli-Sufu antag: -18

What do the screens show for `C[C@H]1[C@H](NC(=O)c2ccc(Cl)cc2)CC[C@@]23CCCN2C(=O)CCC[C@@H]13`?
COUP-TFII inh: 22

What do the screens show for `Cc1nc(CCNC(=O)CC2C(=O)NCCN2Cc2ccccc2)nc2c1CCC2` (stereo not drawn)?
SRC2 inh: -17; SRC3 inh: -11; NR5A2 inv ag: 22; SRC1 inh: 10; COUP-TFII inh: 0; Gli-Sufu antag: -10

Results for Cc1cc(=O)n2c3c(c4c(cc13)c(CN(C)C)cc(=O)n4C)OC2 ?
SRC2 inh: 58*; SRC3 inh: -4; NR5A2 inv ag: 15; SRC1 inh: -13; COUP-TFII inh: 78*; Gli-Sufu antag: -2; VP16 Luc counter: -7; NR2F2 inh conf: -1

How did COc1ccc(S(=O)(=O)Nc2ccc3c(c2)C(=O)N([C@H](C)CO)C[C@H](C)[C@H](CN(C)C(=O)Nc2ccc(F)cc2)OCCCC[C@@H](C)O3)cc1 do in these assays?
SRC2 inh: -22; COUP-TFII inh: -3

Results for C[n+]1c2n(c3ccccc31)N=C(c1ccc(Br)cc1)CS2 ?
SRC2 inh: -9; SRC3 inh: 44; NR5A2 inv ag: 11; SRC1 inh: 25; COUP-TFII inh: 48*; Gli-Sufu antag: 68*; VP16 Luc counter: 20*; NR2F2 inh conf: 51*

How did Cc1cc(/C=c2\sc3nc4ccccc4n3c2=O)c(C)n1-c1ccc(C(=O)O)cc1 do in these assays?
SRC2 inh: 12; SRC3 inh: 8; NR5A2 inv ag: 0; SRC1 inh: 18; COUP-TFII inh: 5; Gli-Sufu antag: -18

How did Cc1cc(C)c(C)c(S(=O)(=O)NCc2ccncc2)c1C do in these assays?
SRC2 inh: -3; SRC3 inh: 10; NR5A2 inv ag: 26; SRC1 inh: 4; COUP-TFII inh: 38*; Gli-Sufu antag: 22; VP16 Luc counter: 6; NR2F2 inh conf: 30

Results for COc1ccc(NC(=O)c2cccc([N+](=O)[O-])c2)cc1 ?
SRC2 inh: -35; SRC3 inh: -36; NR5A2 inv ag: 2; SRC1 inh: -31; COUP-TFII inh: -15; Gli-Sufu antag: -31

Results for C=CCN1C(=O)c2n[nH]c(COC)c2C1c1ccc(Br)cc1 (stereo not drawn) ?
SRC2 inh: -43; COUP-TFII inh: -19

Results for COCCNc1nc(NCc2cccc(OC)c2)c2sccc2n1 ?
SRC2 inh: -3; SRC3 inh: -16; NR5A2 inv ag: 8; SRC1 inh: -21; COUP-TFII inh: 19

What do the screens show for `C[n+]1ccc(/C=C/c2cccs2)cc1`?
SRC2 inh: -24; SRC3 inh: 17; NR5A2 inv ag: -2; SRC1 inh: -2; COUP-TFII inh: 6; Gli-Sufu antag: 6

Results for Cc1c(C(=O)Nc2ccncc2)sc2nc(-c3ccccc3)cn12 ?
SRC2 inh: 11; SRC3 inh: 7; NR5A2 inv ag: -36; SRC1 inh: 7; COUP-TFII inh: 52*; Gli-Sufu antag: 25; VP16 Luc counter: -41; NR2F2 inh conf: 12

Results for c1ccc(CN2CCN(c3ncnc4sccc34)CC2)cc1 ?
COUP-TFII inh: 71*; VP16 Luc counter: 0; NR2F2 inh conf: 50*

Results for O=C(Nc1ccc(S(=O)(=O)Nc2ccccc2)cc1)c1ccc(CN2CCOCC2)cc1 ?
SRC2 inh: 27; SRC3 inh: 33; NR5A2 inv ag: 48; SRC1 inh: 22; COUP-TFII inh: 69*; Gli-Sufu antag: 25; VP16 Luc counter: 9; NR2F2 inh conf: 25

Results for Cc1ccc(-c2onc(C)c2C)cc1S(=O)(=O)N1CCOc2ccccc21 ?
SRC2 inh: 28; SRC3 inh: 24; NR5A2 inv ag: -3; SRC1 inh: 0; COUP-TFII inh: 59*; Gli-Sufu antag: 45; VP16 Luc counter: -3; NR2F2 inh conf: 16

Results for O=C(c1cccc(Cl)c1)N1CCN(c2ccnc3cc(Cl)ccc23)CC1 ?
COUP-TFII inh: 49*; VP16 Luc counter: 3; NR2F2 inh conf: 23

Results for CCOc1ccc(S(=O)(=O)Nc2ccc(C(=O)N3CCCC3)cc2)cc1 ?
SRC2 inh: 8; SRC3 inh: 2; NR5A2 inv ag: 10; SRC1 inh: -1; COUP-TFII inh: 6; Gli-Sufu antag: 2

Results for COc1cc2c(cc1OC)C(c1c(Cl)cccc1Cl)=NCC2 ?
SRC2 inh: 22; SRC3 inh: -50; NR5A2 inv ag: -3; SRC1 inh: -32; COUP-TFII inh: 72*; VP16 Luc counter: 12; NR2F2 inh conf: 58*

Results for COc1ccc2nc(NC(=O)C3CCN(S(=O)(=O)c4cccs4)CC3)sc2c1 ?
SRC2 inh: 17; SRC3 inh: 36; NR5A2 inv ag: 22; SRC1 inh: 14; COUP-TFII inh: 48*; Gli-Sufu antag: 9; VP16 Luc counter: -5; NR2F2 inh conf: 23

How did CCCCCc1ccc(OCCCC[n+]2cccc(C)c2)c(CCCCC)c1 do in these assays?
SRC2 inh: 4; SRC3 inh: 51; NR5A2 inv ag: 58; SRC1 inh: 15; COUP-TFII inh: 57*; Gli-Sufu antag: 85*; VP16 Luc counter: 8; NR2F2 inh conf: 28

How did CC1=CC(=O)C(C(C)C)=C/C1=N\OS(=O)(=O)c1ccccc1 do in these assays?
COUP-TFII inh: 82*; VP16 Luc counter: 6; NR2F2 inh conf: 13

Screens (PubChem BioAssay)
